TRPM1 prom inh = inhibitors of MITF-dependent TRPM1 promoter reporter, primary screen, cell-based, SK-MEL-5, single point, luciferase | SK-MEL-5 TRPM1 promoter luciferase, 24 h | inhibition, % at 12.5 µM | actives 0.83% (n = 330,000);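 active = mean inhibition across replicates of 60% or more, whatever share of single replicates reaches that level; inconclusive = some that reach 60%, reason not given; inactive = mean inhibition across replicates below 60%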
LGR2 antag = inhibitors of bursicon-induced LGR2 CRE-luciferase signal, primary screen, cell-based, HEK293, CRE-luciferase reporter, bursicon stimulation | actives 0.35% (n = 380,000) | inhibition, % at 9.99 µM | bursicon-stimulated, 4 h | Drosophila bursicon receptor LGR2 (rickets) | AID 720647, 2013;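 active = drop in luminescence signal, shown as inhibition above about 50% in the replicate tests, limit read from the data, passing the limit was not always enough; inconclusive = probably only some replicates passing the limit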;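 note: agonist challenge used bursicon conditioned medium at about half maximal strength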
LMP1 NFkB inh = EBV LMP1-driven NF-kappaB luciferase reporter inhibitors, primary screen, cell-based, luminescence, single point; actives 0.69% (n = 350,000); LMP1-induced NF-kappaB luciferase reporter cells; inhibition, % at 12.5 µM; AID 504558, 2011; in the data active = inhibition above about 41%; inconclusive = no clear call, values can overlap the other calls;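 note: 0% = neutral control wells and 100% = reference inhibitor control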
Shn3 3UTR inh = reduction of Shn3 3'UTR firefly luciferase signal, primary screen, Schnurri-3 inhibitor project, cell-based, Clone20 osteoblasts, set 2 | Clone20 osteoblast Shn3 3'UTR firefly luciferase, 24 h | inhibition, % at 12.5 µM | actives 0.52% (n = 360,000);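 active = mean inhibition of at least 75% with every replicate also reaching 75%; inconclusive = mean inhibition at least 75% but some replicate below; inactive = mean inhibition below 75%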;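 note: 0% = median of neutral control wells and 100% = pilot-screen positive control compound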
PAX8 inh HTS = inhibitors of PAX8-driven TPO luciferase reporter, primary screen, RMG-I cells, single concentration. SteadyGlo, 24 h. inhibition, % at 12.6 µM. actives 1.2% (n = 360,000). AID 652154, 2013;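 active = mean replicate inhibition at least 60% with every replicate also reaching 60%; inconclusive = only one of the two criteria is met; inactive = mean below 60% and not all replicates reaching 60%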;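 note: luciferase light reporting Pax8 driven TPO promoter activity; plate controls were median of neutral control wells for no effect and mitoxantrone controls for full effect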
EWS-Fli block = EWS/Fli-driven NR0B1 reporter inhibitors, primary screen, A673 cells, NR0B1 luciferase, luminescence, MLPCN library; viability-normalised; inhibition, % at 12.6 µM; actives 0.67% (n = 350,000);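 active = mean inhibition of at least 50% after viability correction, with every replicate also passing that limit; inconclusive = mean reaches 50% but only one of two replicates passes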;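 note: firefly luciferase signal divided by Alamar Blue viability fluorescence both relative to DMSO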
* hit, by the source's call; ? = inconclusive; nt = no result given. This is a sample that favours compounds with a hit; in the whole collection about 2.2% have one here.

SMILES	TRPM1 prom inh	LGR2 antag	LMP1 NFkB inh	Shn3 3UTR inh	PAX8 inh HTS	EWS-Fli block
CCOC(=O)c1cc([N+](=O)[O-])cc([N+](=O)[O-])c1Sc1ncnc2nc[nH]c12	107*	-9	-5	96*	25	44
Oc1[nH]c2ccccc2c1N=NC(=S)N1CCOCC1	92*	nt	4	nt	nt	nt
O=C(COc1ccc2ccccc2c1)NCCNC(=O)COc1ccc2ccccc2c1	14	nt	54*	8	nt	nt
COc1ccccc1C#Cc1ccc2c(c1)O[C@H](CN(C)Cc1cncnc1)[C@@H](C)CN([C@@H](C)CO)S2(=O)=O	nt	16	nt	nt	46	15
CCOc1ccccc1NC(=O)/C(C#N)=C/c1c(C)nn(-c2ccc(F)cc2)c1Cl	-5	-9	3	-4	6	0
Cc1ccc2nc(-c3ccc(NC(=O)COC(=O)c4ccco4)cc3)sc2c1	-38	66*	18	-2	-38	nt
Clc1ccc(CN2CCc3c([nH]c4ccccc34)C2)cc1Cl	3	20	-10	1	10	57*
CCOc1ccccc1NS(=O)(=O)c1ccc(-c2cnc(C3CC3)o2)cc1	56	-21	3	39	76*	nt
COc1cc(OC)c(/C=C2\SC(=O)N(CC(=O)Nc3ccccc3F)C2=O)c(OC)c1	7	3	44*	5	21	13
O=C(CN(c1ccc(Cl)cc1)S(=O)(=O)c1ccc(Cl)c([N+](=O)[O-])c1)NCCc1ccc(F)cc1	70*	15	-13	15	11	nt
Cc1cc(NC(=O)CCS(=O)(=O)c2nc(-c3ccccc3)cc(C(F)(F)F)n2)no1	85*	nt	-26	65	nt	nt
COc1cc(NC(=O)c2cc3cccc(OC)c3o2)cc(C(=O)Nc2cccc(C(F)(F)F)c2)c1	51	22	13	50	92*	29
COc1ccc(CN(C)C[C@@H]2Oc3c(NS(C)(=O)=O)cccc3C(=O)N([C@@H](C)CO)C[C@H]2C)cc1	nt	-18	nt	nt	-17	nt
CC1Cc2ccccc2N1c1ncnc(N)c1[N+](=O)[O-] (configuration not stated)	34	64*	76*	16	-15	7
O=C(C[C@@H]1CC[C@H]2[C@@H](COC[C@@H](O)CN2S(=O)(=O)c2ccccc2F)O1)NCc1ccccc1F	nt	12	nt	nt	-6	2
CNC(=O)NC(=S)NC(=O)c1ccccc1Cl	-8	4	-9	-16	-4	-1
O=C(CSc1n[nH]c(-c2ccccn2)n1)Nc1cccc(Cl)c1	33	-8	37	92*	nt	16
COC(=O)c1c(C)[nH]c(C(=O)/C=C/c2ccc(C)cc2)c1C	-11	-44	3	-36	10	91*
C[C@H](CO)N1C[C@H](C)[C@@H](CN(C)C)OCc2cn(nn2)CCCC1=O	nt	1	nt	nt	-10	5
Cc1ccccc1NC(=O)Cc1nc(COC(=O)c2ccc(S(C)(=O)=O)c([N+](=O)[O-])c2)cs1	73*	-13	-4	?	nt	nt
CN1C[C@H]2[C@@H](c3ccccc31)[C@@H](CO)N2S(=O)(=O)c1ccccc1	nt	-17	nt	nt	-29	-1
O=C1c2cccc(NCCCNCCO)c2C(=O)c2cccc(NCCCNCCO)c21	86*	12*	25	-49	57	13
Cc1cc(NC2CCCC2)n2nc(C)c(-c3ccccc3)c2n1	-91	-40	-23	-17	-48	-58
Cc1cccc2sc(NNC(=O)c3ccc(S(=O)(=O)N4CCc5ccccc5C4)cc3)nc12	52	28	-19	72	77*	8
Cc1ccc(S(=O)(=O)Nc2cccc3cccnc23)cc1	83*	nt	-8	27	?	nt
SMILES	TRPM1 prom inh	LGR2 antag	LMP1 NFkB inh	Shn3 3UTR inh	PAX8 inh HTS	EWS-Fli block
O=S(=O)(N[C@@H]1CC[C@H](CCn2cc(C3(O)CCCC3)nn2)O[C@H]1CO)c1ccc(Cl)cc1	nt	9	nt	nt	-6	-136
C[C@@H]1CN([C@H](C)CO)C(=O)Cc2cc(NC(=O)Cc3ccccc3)ccc2O[C@@H]1CN(C)Cc1ccc(C(F)(F)F)cc1	nt	19	nt	nt	86*	nt
CC(=O)N(C1=C(Cl)C(=O)c2ccccc2C1=O)C1CCCCC1	86*	8	24	7	99*	55*
CN(C)C(=O)C[C@H]1CC[C@H]2[C@@H](COC[C@H](O)CN2CC2CC2)O1	nt	2	nt	nt	0	-2
C[C@@H]1CCCCO[C@@H](CN(C)S(=O)(=O)c2ccc(Cl)cc2)[C@H](C)CN([C@@H](C)CO)C(=O)c2cc(NC(=O)Nc3ccc(C(F)(F)F)cc3)ccc2O1	nt	8	nt	nt	22	-3
O=C(Nc1ccc(Br)cc1)C1CCN(C(=O)c2ccco2)CC1	-4	-1	0	-17	2	-4
CNS(=O)(=O)c1cccc(C(=O)OCC(=O)c2ccc[nH]2)c1	-7	-8	-1	-4	-15	3
O=C(C[C@H]1CC[C@@H]2[C@H](COC[C@@H](O)CN2Cc2nccs2)O1)NCc1ccccc1Cl	nt	4	nt	nt	-8	5
COc1cccc(NC(=O)N(C)C[C@@H]2Oc3ncc(/C=C/c4ccccc4)cc3C(=O)N([C@H](C)CO)C[C@@H]2C)c1	nt	7	nt	nt	12	-5
O=C1/C(=C/c2ccc(C(=O)O)cc2)CCC/C1=C\c1ccc(C(=O)O)cc1	-9	19	-2	-15	3	nt
C[C@H]1CCCCO[C@@H](CN(C)C(=O)c2ccccc2)[C@@H](C)CN([C@@H](C)CO)C(=O)c2cc(NC(=O)Nc3ccc(C(F)(F)F)cc3)ccc2O1	nt	-11	nt	nt	89*	-15
Cc1ccc2nc(SCC(=O)c3c(N)n(C)c(=O)n(C)c3=O)[nH]c2c1	-1	11	-2	-11	9	54*
CCNC(=S)NNC(=O)c1ccccn1	12	-8	1	5	-18	nt
O=C(CCCN1C(=O)/C(=C/c2cccc(Br)c2)SC1=S)Nc1ccccn1	1	nt	23	4	110*	nt
O=C(O)[C@H]1[C@H](CO)[C@H]2Cn3c(ccc(-c4ccccc4)c3=O)[C@H]2N1Cc1ccccc1F	nt	-6	nt	nt	nt	8
COc1ccc(NC(=O)C2CCCN(CCCc3ccccc3)C2)cc1OCC(C)C (configuration not stated)	4	4	-6	13	40	61*
O=C(C[n+]1cc(-c2ccc(Cl)cc2)n2c1CCCCC2)c1ccccc1	0	-44	-3	-11	93*	-23

High-throughput results: PubChem, Broad Institute
